Experimental data reported in PubChem BioAssay (NCATS).
Where “and” joins values, the source holds several entries; their conditions need not be identical. Equal values may be shown once. Inconclusive results are not listed. Calls of active or inactive are those of the source. Unless noted, the call rests on the fitted dose curve; in most records, active means well fitted curve in the direction sought with a large enough effect; inconclusive means small, poorly fitted or top-dose-only effect, or another doubt; inactive means no such curve, though single readings can be large; an effect the other way counts as inactive or inconclusive.

Columns and labels:
[1] = molecular target: Cytochrome P450 1A2 (Homo sapiens) (UniProt P05177); assay: p450-cyp1a2 (AID 410; calls by dose curve; further: potency means the concentration at half of the fitted maximal effect)
Chain of Cytochrome P450 1A2 (Homo sapiens) (P05177 whole entry, looked up): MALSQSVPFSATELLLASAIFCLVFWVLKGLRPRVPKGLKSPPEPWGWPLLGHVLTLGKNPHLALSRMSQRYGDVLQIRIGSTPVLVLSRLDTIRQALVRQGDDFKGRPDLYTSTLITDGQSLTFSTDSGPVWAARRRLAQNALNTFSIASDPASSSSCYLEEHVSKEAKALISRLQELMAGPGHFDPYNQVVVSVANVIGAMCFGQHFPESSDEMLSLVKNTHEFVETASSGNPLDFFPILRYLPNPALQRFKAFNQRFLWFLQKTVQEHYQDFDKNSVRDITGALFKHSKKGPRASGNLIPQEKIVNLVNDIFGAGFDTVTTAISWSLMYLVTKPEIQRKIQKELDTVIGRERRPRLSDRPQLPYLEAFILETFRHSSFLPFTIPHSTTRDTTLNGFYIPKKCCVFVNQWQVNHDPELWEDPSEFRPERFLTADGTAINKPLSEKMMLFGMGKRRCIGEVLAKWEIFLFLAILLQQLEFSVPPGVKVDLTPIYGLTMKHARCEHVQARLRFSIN
How it was run: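 Human CYP1A2 (20nM) demethylated Luciferin-ME at its Km (100uM) in 100mM KPO4. After 10 min compound preincubation, NADPH regeneration ran the reaction 60 min at room temperature. Luciferin was read by luminescence, normalized to 57 uM furafylline.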

[2] = molecular target: Glucocorticoid receptor (Homo sapiens) (UniProt P04150); assay: GR-GFP Redistribution (AID 450;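 active means compounds whose dose series gives a full or clear partial fitted curve of increased nuclear translocation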; further: potency means the concentration at half of the fitted maximal effect); conditions: U2OS GR-GFP nuclear translocation, laser cytometry, 2 h
Chain of Glucocorticoid receptor (Homo sapiens) (P04150 whole entry, looked up, the tested form may be a part): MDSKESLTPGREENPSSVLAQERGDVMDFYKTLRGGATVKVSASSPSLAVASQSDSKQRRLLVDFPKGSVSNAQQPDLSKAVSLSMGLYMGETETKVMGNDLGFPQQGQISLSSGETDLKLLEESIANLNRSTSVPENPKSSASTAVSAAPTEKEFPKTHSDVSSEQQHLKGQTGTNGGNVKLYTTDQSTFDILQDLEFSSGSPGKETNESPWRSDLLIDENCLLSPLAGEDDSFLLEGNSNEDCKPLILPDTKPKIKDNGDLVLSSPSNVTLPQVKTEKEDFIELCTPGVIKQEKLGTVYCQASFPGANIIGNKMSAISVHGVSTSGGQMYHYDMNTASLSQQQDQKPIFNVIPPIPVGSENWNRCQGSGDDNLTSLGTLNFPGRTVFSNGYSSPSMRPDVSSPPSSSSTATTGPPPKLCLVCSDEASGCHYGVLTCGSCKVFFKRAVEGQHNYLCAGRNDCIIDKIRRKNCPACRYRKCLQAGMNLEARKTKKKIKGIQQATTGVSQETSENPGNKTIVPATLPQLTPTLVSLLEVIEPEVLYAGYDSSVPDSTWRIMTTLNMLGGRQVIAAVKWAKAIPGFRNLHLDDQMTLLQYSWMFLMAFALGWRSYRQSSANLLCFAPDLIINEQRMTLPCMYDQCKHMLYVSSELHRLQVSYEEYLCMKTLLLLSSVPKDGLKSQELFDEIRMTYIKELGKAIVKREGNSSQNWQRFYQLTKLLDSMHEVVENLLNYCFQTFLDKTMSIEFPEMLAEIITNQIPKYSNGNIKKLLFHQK

[3] = molecular target: Glucocorticoid receptor (Homo sapiens) (UniProt P04150); assay: GR-EFC Redistribution (AID 451; calls by dose curve; further: potency means the concentration at half of the fitted maximal effect); conditions: CHO-K1 GR-EFC translocation, beta-gal luminescence, 2 h
How it was run: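 CHO-K1 cells expressing nuclear EA and GR-ED fragments of b-gal; compounds titrated up to 46 uM final, 2 h at 37 C. GR nuclear translocation read as complemented b-gal luminescence after 1 h RT detection.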

[4] = molecular target: Mitogen-activated protein kinase 10 (Mus musculus) (UniProt Q61831); assay: JNK3 AlphaScreen Assay (AID 530; active means well fitted curve in either direction with a large enough effect, not every such curve was filed as active;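 further: kinase came from lysate of stimulated human HepG2 cells; signal reports phosphorylation of biotinylated GST-cJun 1-79 at Ser73 with 10 µM ATP; on the % scale 0 is the no-effect control and ±100 the full control effect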)
How it was run: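 qHTS format: compounds tested as titrations against IL-1beta/TNF-alpha-activated HepG2 lysate JNK3 with biotin-GST-cJun substrate and 10 uM ATP at room temperature. Loss of anti-phospho-cJun AlphaScreen signal indicates inhibition.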

[5] = qHTS Assay for Lipid Storage Modulators (AID 1519; calls by dose curve); conditions: Drosophila S3 cells, BODIPY lipid droplet/cell ratio, laser cytometry, cells loaded with oleic acid
How it was run: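 Cells seeded at 5,000 per well were treated with compounds over a concentration series and loaded with oleic acid (400 uM, as added). Lipid droplet fluorescence (488 nm excitation, 500-530 nm channel) was read by laser-scanning cytometry and normalized to 20 uM Triacsin C.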

[6] = molecular target: DNA dC->dU-editing enzyme APOBEC-3G (Homo sapiens) (UniProt Q9HC16); assay: qHTS for inhibitors of Vif-A3G interactions: Validation (AID 588379); further: 0% is about no effect
Chain of DNA dC->dU-editing enzyme APOBEC-3G (Homo sapiens) (Q9HC16 whole entry, looked up): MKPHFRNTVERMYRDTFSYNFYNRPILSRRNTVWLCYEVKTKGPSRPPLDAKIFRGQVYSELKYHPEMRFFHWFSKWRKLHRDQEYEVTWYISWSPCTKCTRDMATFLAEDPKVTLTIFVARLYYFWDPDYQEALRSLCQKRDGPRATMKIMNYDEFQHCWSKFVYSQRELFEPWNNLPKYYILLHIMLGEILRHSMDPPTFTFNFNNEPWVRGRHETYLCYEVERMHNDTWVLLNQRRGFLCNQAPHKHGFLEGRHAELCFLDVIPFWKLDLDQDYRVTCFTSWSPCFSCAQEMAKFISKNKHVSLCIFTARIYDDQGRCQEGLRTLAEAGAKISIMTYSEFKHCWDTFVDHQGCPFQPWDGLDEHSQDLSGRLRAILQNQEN
How it was run: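 HeLa cells stably expressing Vif and A3G-eYFP, 700 cells/well, incubated overnight at 37 deg C, then exposed to compound overnight at 37 deg C. Inhibition of Vif-mediated degradation read as increased yellow fluorescence (Ex 488/Em 500-530) by laser-scanning cytometry.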

[7] = tested on: Zika virus NS2B-NS3 protease; assay: Primary screen GU AMC qHTS for Zika virus inhibitors (AID 1347154);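 further: 0% = no-inhibitor control and -100% = no-enzyme control; nearly all actives have a fitted effect of over 70% in size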
How it was run: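 Unlinked Zika NS2B hydrophilic domain–NS3 protease complex at 25 nM in 10 mM Tris-HCl pH 8.0, 0.01% Tween 20, with an AMC peptide substrate. Fluorescence change (340/450 nm) over 15 min at room temperature, normalized to controls, fitted to 4-parameter Hill.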

[8] = Primary qHTS for small molecule stabilizers of the endoplasmic reticulum resident proteome: Secreted ER Calcium Modulated Protein (SERCaMP) assay (AID 1508630); further: on the % scale 0 is the no-effect control and ±100 the full control effect
How it was run: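 GLuc-SERCaMP-expressing SH-SY5Y cells, pretreated 16 h with compound, are challenged with thapsigargin to empty ER calcium stores; after 4 h, coelenterazine is added directly to the medium and luminescence is imaged.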

[9] = AP1 Signaling Pathway (AID 357; active means well fitted curve in either direction with a large enough effect, not every such curve was filed as active; further: on the % scale 0 is the no-effect control and ±100 the full control effect)
How it was run: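 ME-180 cells with beta-lactamase reporter under AP-1 response element, stimulated with EC50 EGF; compounds tested in titration series, 5 h at 37 °C. CCF4 substrate added 2.5 h at room temperature; 460/530 nm emission ratio gave %activity and AC50.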

[10] = NFAT Signaling Pathway (AID 444; active means well fitted curve in either direction with a large enough effect, not every such curve was filed as active;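 further: carbachol stimulus at about its EC50 of 1 µM final; on the % scale 0 is the no-effect control and ±100 the full control effect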); conditions: Jurkat NFAT-bla M1, carbachol, beta-lactamase ratio, 5 h; at 38 µM (top of the series)
How it was run: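 Jurkat cells with NFAT-driven β-lactamase reporter and co-expressed M1 receptor, stimulated with carbachol (final 1 uM, ~EC50), compound titration, 5 h at 37 °C. CCF4 loaded 1 h at RT; 460/530 nm ratio gave %activity and AC50.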

[11] = Stat Signaling Pathway (AID 446; active means well fitted curve in either direction with a large enough effect, not every such curve was filed as active)
How it was run: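 Screening format detects activators and inhibitors alike: ME-180 SIE-bla cells stimulated at 40 pM IL-6 for 5 hrs with compound, then dual-emission beta-lactamase read at 405 nm excitation.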

[12] = molecular target: 3',5'-cyclic-AMP phosphodiesterase 4B (Homo sapiens) (UniProt Q07343); assay: qHTS Assay for Inhibitors of PDE-IV (AID 607; active means well fitted activation curve with a large enough effect in the main read-out, with a control signal flat, not every such curve was filed as active; further: % of control where 0% means no effect)
Chain of 3',5'-cyclic-AMP phosphodiesterase 4B (Homo sapiens) (Q07343 whole entry, looked up): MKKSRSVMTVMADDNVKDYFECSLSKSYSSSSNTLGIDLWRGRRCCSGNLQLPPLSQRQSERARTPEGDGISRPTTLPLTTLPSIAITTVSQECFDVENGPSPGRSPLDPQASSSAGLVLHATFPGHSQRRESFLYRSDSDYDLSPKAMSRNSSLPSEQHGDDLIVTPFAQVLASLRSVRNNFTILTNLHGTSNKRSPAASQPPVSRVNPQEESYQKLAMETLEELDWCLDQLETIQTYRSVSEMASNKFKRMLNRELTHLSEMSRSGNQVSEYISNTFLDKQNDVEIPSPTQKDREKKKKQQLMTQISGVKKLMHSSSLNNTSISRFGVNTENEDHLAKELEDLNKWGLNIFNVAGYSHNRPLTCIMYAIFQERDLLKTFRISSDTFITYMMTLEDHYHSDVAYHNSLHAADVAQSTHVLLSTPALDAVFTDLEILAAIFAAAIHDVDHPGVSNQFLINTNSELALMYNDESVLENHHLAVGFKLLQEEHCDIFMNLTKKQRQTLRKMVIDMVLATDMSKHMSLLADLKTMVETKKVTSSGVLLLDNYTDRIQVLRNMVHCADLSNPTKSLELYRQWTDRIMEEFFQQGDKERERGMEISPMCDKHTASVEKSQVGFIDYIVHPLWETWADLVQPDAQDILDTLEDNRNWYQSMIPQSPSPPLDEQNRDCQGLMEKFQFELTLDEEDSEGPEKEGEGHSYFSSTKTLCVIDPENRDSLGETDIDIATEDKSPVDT
How it was run: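 The readout is membrane depolarisation from a cAMP-sensing CNG channel, detected with a potential dye at ex 535/em 590. Cells were HEK293-derived (endogenous PDE-IV) at 1000 cells/well, titrated up to 22.9 uM final.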

[13] = molecular target: Guanine nucleotide-binding protein G(i) subunit alpha-1 (Homo sapiens) (UniProt P63096); assay: qHTS Assay for Inhibitors of RGS12 GoLoco Motif Activity (Green Fluorophore) (AID 879);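 further: 0% = labeled peptide with Gαi1 and full inhibition = labeled peptide alone without protein; negative values mean loss of peptide binding seen as reduced polarization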
Chain of Guanine nucleotide-binding protein G(i) subunit alpha-1 (Homo sapiens) (P63096 whole entry, looked up): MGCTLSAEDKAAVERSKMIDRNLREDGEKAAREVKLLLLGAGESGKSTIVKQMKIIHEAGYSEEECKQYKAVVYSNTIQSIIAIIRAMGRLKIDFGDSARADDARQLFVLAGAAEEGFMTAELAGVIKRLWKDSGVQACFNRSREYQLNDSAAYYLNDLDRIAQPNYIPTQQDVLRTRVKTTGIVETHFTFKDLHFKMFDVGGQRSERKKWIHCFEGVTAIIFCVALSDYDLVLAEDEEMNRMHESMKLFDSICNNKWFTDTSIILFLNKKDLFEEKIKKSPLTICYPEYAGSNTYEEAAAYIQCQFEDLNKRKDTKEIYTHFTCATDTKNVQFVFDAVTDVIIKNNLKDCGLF
How it was run: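 Fluorescence polarization assay: 50 nM Gαi1 with 10 nM FITC-labeled RGS12 GoLoco peptide in 10 mM Tris pH 7.5, 150 mM NaCl, 0.1 mM GDP, 0.05% NP40, 10 min at room temperature with compound.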

[14] = molecular target: Cytochrome P450 3A4 (Homo sapiens) (UniProt P08684); assay: qHTS Assay for Activators of Cytochrome P450 3A4 (AID 885); further: nearly all actives have a fitted effect of over 65% in size; further: potency means the concentration at half of the fitted maximal effect
Chain of Cytochrome P450 3A4 (Homo sapiens) (P08684 whole entry, looked up): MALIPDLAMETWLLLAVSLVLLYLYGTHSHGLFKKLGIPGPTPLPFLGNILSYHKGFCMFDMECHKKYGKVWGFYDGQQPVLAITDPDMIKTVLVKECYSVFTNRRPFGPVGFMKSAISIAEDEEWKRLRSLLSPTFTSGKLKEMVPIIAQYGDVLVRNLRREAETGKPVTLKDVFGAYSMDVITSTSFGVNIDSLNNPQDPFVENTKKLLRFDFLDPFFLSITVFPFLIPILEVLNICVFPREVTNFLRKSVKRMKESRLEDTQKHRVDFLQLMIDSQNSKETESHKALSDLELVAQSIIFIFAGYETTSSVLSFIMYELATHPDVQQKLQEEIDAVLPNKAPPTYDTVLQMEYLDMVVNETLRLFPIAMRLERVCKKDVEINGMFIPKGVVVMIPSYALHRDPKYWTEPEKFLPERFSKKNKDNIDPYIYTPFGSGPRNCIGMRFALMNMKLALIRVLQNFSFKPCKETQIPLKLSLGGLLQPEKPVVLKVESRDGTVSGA
How it was run: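 Steps: enzyme/substrate mix dispensed; compound added, 10 min RT; NADPH regeneration solution added, 60 min RT; luciferin detection buffer stops reaction; 20 min later luminescence measured.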

[15] = molecular target: Cytochrome P450 2D6 (Homo sapiens) (UniProt P10635); assay: qHTS Assay for Inhibitors and Substrates of Cytochrome P450 2D6 (AID 891); further: potency means the concentration at half of the fitted maximal effect; nearly all actives have a fitted effect of over 60% in size
How it was run: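 Human CYP2D6 (5 nM) with 30 uM Luciferin-ME EGE (at Km) in 100 mM KPO4, compound preincubated 10 min, then NADPH regeneration system for 60 min at room temperature. Luciferin read by luminescence; normalized to 1.43 uM quinidine.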

[16] = molecular target: Pyruvate kinase (Leishmania mexicana) (UniProt Q27686); assay: qHTS Validation Assay for Inhibitors of Leishmania Mexicana Pyruvate Kinase (AID 945);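 further: 0% = DMSO only neutral control wells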
Chain of Pyruvate kinase (Leishmania mexicana) (Q27686 2-499 E452W): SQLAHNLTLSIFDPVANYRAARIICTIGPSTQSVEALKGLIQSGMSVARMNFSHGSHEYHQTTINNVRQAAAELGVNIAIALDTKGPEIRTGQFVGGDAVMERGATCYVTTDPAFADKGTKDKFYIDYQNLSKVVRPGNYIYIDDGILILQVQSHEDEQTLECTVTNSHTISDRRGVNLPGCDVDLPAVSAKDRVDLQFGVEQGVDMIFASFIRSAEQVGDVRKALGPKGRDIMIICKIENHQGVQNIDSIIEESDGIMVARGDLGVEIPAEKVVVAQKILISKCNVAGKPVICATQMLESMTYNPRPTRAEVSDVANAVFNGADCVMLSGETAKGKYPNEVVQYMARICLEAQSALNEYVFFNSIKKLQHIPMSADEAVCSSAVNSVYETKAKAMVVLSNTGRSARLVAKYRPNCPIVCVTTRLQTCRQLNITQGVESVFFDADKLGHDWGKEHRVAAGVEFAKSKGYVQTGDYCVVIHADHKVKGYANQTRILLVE
How it was run: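 Substrate mix (0.5 mM PEP, 0.1 mM ADP, 7 mM MgCl2, 50 mM KCl, pH 7.2 imidazole) received compound by pin tool, then 0.2 nM LmPYK E451W. After 1 h at room temperature, PKLight was added and luminescence measured.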

[17] = molecular target: Pyruvate kinase PKM (Homo sapiens) (UniProt P14618); assay: qHTS Assay for Activators of Human Muscle Pyruvate Kinase (AID 954; active means well fitted curve in the direction sought with a large enough effect, not every such curve was filed as active;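 further: 0% = uninhibited enzyme and -100% = no enzyme or full thiadiazolimine inhibition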)
How it was run: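 Reaction: 0.1 nM purified PKM2 with 0.5 mM phosphoenolpyruvate and 0.1 mM ADP, room temperature, 1 h. Readout: luciferase-based ATP luminescence after stop reagent. Activators judged against a 0.3 nM enzyme column.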

[18] = molecular target: Alpha-galactosidase A (Homo sapiens) (UniProt P06280); assay: Counterscreen for Glucocerebrosidase Inhibitors: qHTS Assay for Human alpha-Galactosidase at pH 4.5 (AID 992); further: 0% is about no effect
Chain of Alpha-galactosidase A (Homo sapiens) (P06280 whole entry, looked up): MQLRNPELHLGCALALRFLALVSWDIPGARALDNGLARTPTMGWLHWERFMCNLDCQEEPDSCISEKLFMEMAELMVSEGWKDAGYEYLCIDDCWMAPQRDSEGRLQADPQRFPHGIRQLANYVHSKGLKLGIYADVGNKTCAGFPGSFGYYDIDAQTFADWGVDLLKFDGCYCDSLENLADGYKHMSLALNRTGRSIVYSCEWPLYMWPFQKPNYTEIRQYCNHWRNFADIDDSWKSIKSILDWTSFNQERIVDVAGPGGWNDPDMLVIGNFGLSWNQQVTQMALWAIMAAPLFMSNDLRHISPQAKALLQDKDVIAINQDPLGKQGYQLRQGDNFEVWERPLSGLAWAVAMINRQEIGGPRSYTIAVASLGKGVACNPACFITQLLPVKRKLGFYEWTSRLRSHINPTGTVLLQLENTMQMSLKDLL
How it was run: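 Concentration-response curves (0.7 nM to 77 uM final) were modeled with the Hill equation to give AC50. Reactions: 2 nM enzyme, 80 uM fluorogenic alpha-galactoside, pH 4.5 citric acid buffer, 20 min, room temperature.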

[19] = molecular target: alpha-glucosidase (Oryza sativa, rice) (UniProt Q653V4); assay: Counterscreen for Glucocerebrosidase Inhibitors: qHTS Assay for Rice alpha-Glucosidase at pH 5.0 (AID 997);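 further: 0% = full activity with enzyme and -100% = basal without enzyme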
How it was run: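 Rice alpha-glucosidase (4 nM final) with 400 uM 4-methylumbelliferyl-alpha-D-glucopyranoside in citrate buffer pH 5.0, 20 min at room temperature, stopped at pH 10; fluorescence 365/440 nm, compounds 0.7 nM–77 uM, AC50 from Hill fits.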

[20] = molecular target: Ubiquitin carboxyl-terminal hydrolase 1 (Homo sapiens) (UniProt O94782); assay: Inhibitors of USP1/UAF1: Pilot qHTS (AID 504865);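 further: rhodamine fluorescence freed from ubiquitin-rhodamine substrate followed over time; top concentration of the series differs between compounds; on the % scale 0 is the no-effect control and ±100 the full control effect; nearly all actives have a fitted effect of over 35% in size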
Chain of Ubiquitin carboxyl-terminal hydrolase 1 (Homo sapiens) (O94782 whole entry, looked up): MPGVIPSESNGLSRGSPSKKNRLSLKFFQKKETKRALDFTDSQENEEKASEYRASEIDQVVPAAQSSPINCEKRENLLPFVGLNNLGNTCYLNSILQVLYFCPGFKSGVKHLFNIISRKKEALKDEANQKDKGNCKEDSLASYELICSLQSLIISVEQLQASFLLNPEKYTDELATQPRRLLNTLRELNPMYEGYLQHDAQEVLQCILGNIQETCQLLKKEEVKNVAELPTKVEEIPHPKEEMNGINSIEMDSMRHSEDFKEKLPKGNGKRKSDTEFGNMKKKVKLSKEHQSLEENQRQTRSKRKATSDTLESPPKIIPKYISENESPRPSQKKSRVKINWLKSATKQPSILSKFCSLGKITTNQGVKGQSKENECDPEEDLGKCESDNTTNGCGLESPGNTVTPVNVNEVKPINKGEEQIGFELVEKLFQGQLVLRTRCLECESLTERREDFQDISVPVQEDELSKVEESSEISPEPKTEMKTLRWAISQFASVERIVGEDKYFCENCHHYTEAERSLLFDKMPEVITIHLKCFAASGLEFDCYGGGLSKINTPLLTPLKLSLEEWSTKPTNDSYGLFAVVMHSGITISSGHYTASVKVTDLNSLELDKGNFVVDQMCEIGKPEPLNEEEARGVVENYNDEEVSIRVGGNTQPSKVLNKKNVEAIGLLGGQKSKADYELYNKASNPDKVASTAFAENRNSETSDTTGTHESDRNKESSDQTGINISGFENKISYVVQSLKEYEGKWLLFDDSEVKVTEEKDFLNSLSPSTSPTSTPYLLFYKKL
How it was run: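 In 50mM HEPES pH 7.8 containing 0.5mM EDTA, 1mM TCEP, 0.1 mg/ml BSA and 0.01% Tween-20, 1nM USP1/UAF1 is exposed to compound for 15 min, then Ub-Rho (150nM final) is added and fluorescence is read over time.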

[21] = measured here: cell count channel max response
[22] = measured here: lipid channel max response

CCCN(CCC)[C@@H]1CCc2c(OC)cccc2[C@@H]1C
active: Potency [1] 31.6 µM
inactive: Potency [2] > 46 µM | Potency [3] > 46 µM | outcome [4] | activity change, negative = inhibition ([5]; at 57.5 µM (top of the series)) -0.226% | Potency [6] | Potency [7]
12.1%: max response [5, 22]
8.03%: max response [5, 21]

O=C1CC[C@@]2(O)[C@H]3Cc4ccc(O)c5c4C2(CCN3CC2CC2)[C@H]1O5
inactive: Potency [7] | Potency [8]

C[C@H](N)Cc1c[nH]c2ccc(OCc3cccs3)cc12
inactive: outcome [9] | activity change, negative = inhibition [10] 7.25% | outcome [11] | Potency [2] > 46 µM | Potency [3] > 46 µM | outcome [4] | Potency [12] | outcome [13] | Potency [14] | outcome [16] | outcome [17] | outcome [18] | outcome [19] | Potency [6] | Potency [7]
active: Potency [1] 1.58 µM and 126 nM | Potency [15] 794 nM

O[C@H]1CCCC[C@H]1N1CCC(c2ccccc2)CC1
-12.1% and 1.1%: max response [5, 21]
inactive: outcome [9] | outcome [11] | Potency [2] > 20.6 µM and > 46 µM | Potency [3] > 20.6 µM and > 46 µM | outcome [4] | Potency [12] | activity change, negative = inhibition ([5]; at 25.7 µM (top of the series)) 0.444% | activity change, negative = inhibition ([5]; at 57.5 µM (top of the series)) 0.117% | Potency [20] | Potency [6] | Potency [7]
-11.1% and -2.26%: max response [5, 22]

CN(C(=O)Cc1ccc(Cl)c(Cl)c1)[C@H](CN1CCCC1)c1cccc(N=C=S)c1
inactive: Potency [2] > 46 µM | Potency [3] > 46 µM | outcome [4] | Potency [12] | Potency [6] | Potency [7] | Potency [8]

C[C@](N)(CCP(=O)(O)O)C(=O)O
-23.4%: max response [5, 21]
inactive: Potency [2] > 46 µM | Potency [3] > 46 µM | outcome [4] | activity change, negative = inhibition ([5]; at 57.5 µM (top of the series)) 6.09% | Potency [20] | Potency [6] | Potency [7]
-20.7%: max response [5, 22]

CC(C)n1cnc2c(C(=O)N[C@H]3CN4CCC3CC4)cc(Cl)cc21
19.1%: max response [5, 22]
active: Potency [14] 31.6 µM
14.7%: max response [5, 21]
inactive: Potency [2] > 46 µM | Potency [3] > 46 µM | Potency [12] | activity change, negative = inhibition ([5]; at 57.5 µM (top of the series)) 2.71% | Potency [20] | Potency [6] | Potency [7]
